# From paper PMC11006913
# Tests used:
# Assay in all cases: PBM; 200 nM protein, PBS
# Conditions in all cases: dsDNA, one strand shown
# HESX1 [1] = target: HESX1 (Homo sapiens, UniProt Q9UBX0 95-180, R165K)
# SHOX [2] = target: SHOX (Homo sapiens, UniProt O15266 103-189)
# ALX4 = ALX4 (Homo sapiens, UniProt Q9H161 200-286, Q225E)
# HESX1 [3] = target: HESX1 (Homo sapiens, UniProt Q9UBX0 95-180)
# ALX1 [4] = target: ALX1 (Homo sapiens, UniProt Q15699 118-204, L144V)
# ALX3 [5] = target: ALX3 (Homo sapiens, UniProt O95076 139-225, N203Q)
# Sequence of ALX3 (Homo sapiens, UniProt O95076 139-225, N203Q) (O95076 139-225 N203Q): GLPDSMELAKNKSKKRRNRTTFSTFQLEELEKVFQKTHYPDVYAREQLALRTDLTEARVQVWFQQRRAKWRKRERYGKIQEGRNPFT
# SHOX [6] = target: SHOX (Homo sapiens, UniProt O15266 103-189, R173C)
# Sequence of SHOX (Homo sapiens, UniProt O15266 103-189, R173C) (O15266 103-189 R173C): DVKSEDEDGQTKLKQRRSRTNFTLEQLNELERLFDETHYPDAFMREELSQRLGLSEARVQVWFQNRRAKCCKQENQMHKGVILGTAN
# ALX1 [7] = target: ALX1 (Homo sapiens, UniProt Q15699 118-204, L144R)
# Sequence of ALX1 (Homo sapiens, UniProt Q15699 118-204, L144R) (Q15699 118-204 L144R): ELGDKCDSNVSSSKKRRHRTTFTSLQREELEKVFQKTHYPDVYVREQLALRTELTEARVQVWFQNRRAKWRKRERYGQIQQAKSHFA
# ALX3 [8] = target: ALX3 (Homo sapiens, UniProt O95076 139-225)
# Sequence of ALX3 (Homo sapiens, UniProt O95076 139-225) (O95076 139-225): as the sequence (O95076 139-225 N203Q) above, with Q65N counted along it
# PROP1 [9] = target: PROP1 (Homo sapiens, UniProt O75360 56-141)
# Sequence of PROP1 (Homo sapiens, UniProt O75360 56-141) (O75360 56-141): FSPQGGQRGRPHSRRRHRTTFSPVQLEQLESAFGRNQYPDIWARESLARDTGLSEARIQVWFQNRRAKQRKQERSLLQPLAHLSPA
# HESX1 [10] = target: HESX1 (Homo sapiens, UniProt Q9UBX0 95-180, R109Q)
# Sequence of HESX1 (Homo sapiens, UniProt Q9UBX0 95-180, R109Q) (Q9UBX0 95-180 R109Q): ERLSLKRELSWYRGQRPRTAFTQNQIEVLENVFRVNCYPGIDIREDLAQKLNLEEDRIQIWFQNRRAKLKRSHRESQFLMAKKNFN
# PROP1 [11] = target: PROP1 (Homo sapiens, UniProt O75360 56-141, R99H)
# Sequence of PROP1 (Homo sapiens, UniProt O75360 56-141, R99H) (O75360 56-141 R99H): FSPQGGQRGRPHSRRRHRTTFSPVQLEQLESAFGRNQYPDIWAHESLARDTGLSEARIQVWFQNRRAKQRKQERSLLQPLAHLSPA
# ALX3 [12] = target: ALX3 (Homo sapiens, UniProt O95076 139-225, L168Q)
# Sequence of ALX3 (Homo sapiens, UniProt O95076 139-225, L168Q) (O95076 139-225 L168Q): as the sequence (O95076 139-225 N203Q) above, with L30Q, Q65N counted along it
# HESX1 [13] = target: HESX1 (Homo sapiens, UniProt Q9UBX0 95-180, P111T)
# Sequence of HESX1 (Homo sapiens, UniProt Q9UBX0 95-180, P111T) (Q9UBX0 95-180 P111T): as the sequence (Q9UBX0 95-180 R109Q) above, with Q15R, P17T counted along it
# ALX3 [14] = target: ALX3 (Homo sapiens, UniProt O95076 139-225, L168V)
# Sequence of ALX3 (Homo sapiens, UniProt O95076 139-225, L168V) (O95076 139-225 L168V): as the sequence (O95076 139-225 N203Q) above, with L30V, Q65N counted along it
# PROP1 [15] = target: PROP1 (Homo sapiens, UniProt O75360 56-141, F88S)
# Sequence of PROP1 (Homo sapiens, UniProt O75360 56-141, F88S) (O75360 56-141 F88S): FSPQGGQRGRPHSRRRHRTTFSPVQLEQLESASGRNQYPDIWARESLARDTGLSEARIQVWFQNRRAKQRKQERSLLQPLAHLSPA
# HESX1 [16] = target: HESX1 (Homo sapiens, UniProt Q9UBX0 95-180, F115L)
# Sequence of HESX1 (Homo sapiens, UniProt Q9UBX0 95-180, F115L) (Q9UBX0 95-180 F115L): as the sequence (Q9UBX0 95-180 R109Q) above, with Q15R, F21L counted along it
# ALX1 [17] = target: ALX1 (Homo sapiens, UniProt Q15699 118-204)
# Sequence of ALX1 (Homo sapiens, UniProt Q15699 118-204) (Q15699 118-204): as the sequence (Q15699 118-204 L144R) above, with R27L counted along it
# ALX3 [18] = target: ALX3 (Homo sapiens, UniProt O95076 139-225, N203S)
# Sequence of ALX3 (Homo sapiens, UniProt O95076 139-225, N203S) (O95076 139-225 N203S): as the sequence (O95076 139-225 N203Q) above, with Q65S counted along it
# MSX2 = MSX2 (Homo sapiens, UniProt P35548 130-214, R199I)
# Sequence of MSX2 (P35548 130-214 R199I): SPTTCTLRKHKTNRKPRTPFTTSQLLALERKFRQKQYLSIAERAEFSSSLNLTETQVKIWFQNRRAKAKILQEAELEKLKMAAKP
# Sequence of ALX4 (Q9H161 200-286 Q225E): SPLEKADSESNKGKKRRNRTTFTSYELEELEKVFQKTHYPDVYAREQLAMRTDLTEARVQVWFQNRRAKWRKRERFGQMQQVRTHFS
# Sequence of ALX1 (Homo sapiens, UniProt Q15699 118-204, L144V) (Q15699 118-204 L144V): as the sequence (Q15699 118-204 L144R) above, with R27V counted along it
# Sequence of HESX1 (Homo sapiens, UniProt Q9UBX0 95-180, R165K) (Q9UBX0 95-180 R165K): as the sequence (Q9UBX0 95-180 R109Q) above, with Q15R, R71K counted along it
# Sequence of SHOX (Homo sapiens, UniProt O15266 103-189) (O15266 103-189): as the sequence (O15266 103-189 R173C) above, with C71R counted along it
# Sequence of HESX1 (Homo sapiens, UniProt Q9UBX0 95-180) (Q9UBX0 95-180): as the sequence (Q9UBX0 95-180 R109Q) above, with Q15R counted along it
Sequence,binding signal (HESX1 [1]),binding signal (SHOX [2]),binding signal (ALX4),binding signal (HESX1 [3]),binding signal (ALX1 [4]),binding signal (ALX3 [5]),binding signal (SHOX [6]),binding signal (ALX1 [7]),binding signal (ALX3 [8]),binding signal (PROP1 [9]),binding signal (HESX1 [10]),binding signal (PROP1 [11]),binding signal (ALX3 [12]),binding signal (HESX1 [13]),binding signal (ALX3 [14]),binding signal (PROP1 [15]),binding signal (HESX1 [16]),binding signal (ALX1 [17]),binding signal (ALX3 [18]),binding signal (MSX2)
AATTAAGA,"11.6 upbm affinity estimate (log intensity, higher = more binding, comparable within an allelic series)","11.7 upbm affinity estimate (log intensity, higher = more binding, comparable within an allelic series)","12.8 upbm affinity estimate (log intensity, higher = more binding, comparable within an allelic series)","11.6 upbm affinity estimate (log intensity, higher = more binding, comparable within an allelic series)","11.7 upbm affinity estimate (log intensity, higher = more binding, comparable within an allelic series)","8.44 upbm affinity estimate (log intensity, higher = more binding, comparable within an allelic series)","9.59 upbm affinity estimate (log intensity, higher = more binding, comparable within an allelic series)","11.3 upbm affinity estimate (log intensity, higher = more binding, comparable within an allelic series)","12.4 upbm affinity estimate (log intensity, higher = more binding, comparable within an allelic series)","11.2 upbm affinity estimate (log intensity, higher = more binding, comparable within an allelic series)","9.03 upbm affinity estimate (log intensity, higher = more binding, comparable within an allelic series)","10.9 upbm affinity estimate (log intensity, higher = more binding, comparable within an allelic series)","10.4 upbm affinity estimate (log intensity, higher = more binding, comparable within an allelic series)","10.5 upbm affinity estimate (log intensity, higher = more binding, comparable within an allelic series)","9.95 upbm affinity estimate (log intensity, higher = more binding, comparable within an allelic series)","7.71 upbm affinity estimate (log intensity, higher = more binding, comparable within an allelic series)","7.79 upbm affinity estimate (log intensity, higher = more binding, comparable within an allelic series)","12.1 upbm affinity estimate (log intensity, higher = more binding, comparable within an allelic series)","8.55 upbm affinity estimate (log intensity, higher = more binding, comparable within an allelic series)",–
AATTAACT,"12.1 upbm affinity estimate (log intensity, higher = more binding, comparable within an allelic series)","11.8 upbm affinity estimate (log intensity, higher = more binding, comparable within an allelic series)","13.4 upbm affinity estimate (log intensity, higher = more binding, comparable within an allelic series)","12.2 upbm affinity estimate (log intensity, higher = more binding, comparable within an allelic series)","11.7 upbm affinity estimate (log intensity, higher = more binding, comparable within an allelic series)","8.48 upbm affinity estimate (log intensity, higher = more binding, comparable within an allelic series)","9.37 upbm affinity estimate (log intensity, higher = more binding, comparable within an allelic series)","11.4 upbm affinity estimate (log intensity, higher = more binding, comparable within an allelic series)","12.5 upbm affinity estimate (log intensity, higher = more binding, comparable within an allelic series)","11.5 upbm affinity estimate (log intensity, higher = more binding, comparable within an allelic series)","9.2 upbm affinity estimate (log intensity, higher = more binding, comparable within an allelic series)","11.4 upbm affinity estimate (log intensity, higher = more binding, comparable within an allelic series)","10.7 upbm affinity estimate (log intensity, higher = more binding, comparable within an allelic series)","10.7 upbm affinity estimate (log intensity, higher = more binding, comparable within an allelic series)","10.2 upbm affinity estimate (log intensity, higher = more binding, comparable within an allelic series)","7.8 upbm affinity estimate (log intensity, higher = more binding, comparable within an allelic series)","7.81 upbm affinity estimate (log intensity, higher = more binding, comparable within an allelic series)","12.3 upbm affinity estimate (log intensity, higher = more binding, comparable within an allelic series)","8.69 upbm affinity estimate (log intensity, higher = more binding, comparable within an allelic series)","12.4 upbm affinity estimate (log intensity, higher = more binding, comparable within an allelic series)"
AATTAAGT,"11.6 upbm affinity estimate (log intensity, higher = more binding, comparable within an allelic series)","11.8 upbm affinity estimate (log intensity, higher = more binding, comparable within an allelic series)","13 upbm affinity estimate (log intensity, higher = more binding, comparable within an allelic series)","11.6 upbm affinity estimate (log intensity, higher = more binding, comparable within an allelic series)","11.7 upbm affinity estimate (log intensity, higher = more binding, comparable within an allelic series)","8.5 upbm affinity estimate (log intensity, higher = more binding, comparable within an allelic series)","9.31 upbm affinity estimate (log intensity, higher = more binding, comparable within an allelic series)","11.4 upbm affinity estimate (log intensity, higher = more binding, comparable within an allelic series)","12.5 upbm affinity estimate (log intensity, higher = more binding, comparable within an allelic series)","11.3 upbm affinity estimate (log intensity, higher = more binding, comparable within an allelic series)","8.53 upbm affinity estimate (log intensity, higher = more binding, comparable within an allelic series)","11.2 upbm affinity estimate (log intensity, higher = more binding, comparable within an allelic series)","10.5 upbm affinity estimate (log intensity, higher = more binding, comparable within an allelic series)","10.3 upbm affinity estimate (log intensity, higher = more binding, comparable within an allelic series)","10 upbm affinity estimate (log intensity, higher = more binding, comparable within an allelic series)","7.71 upbm affinity estimate (log intensity, higher = more binding, comparable within an allelic series)","7.65 upbm affinity estimate (log intensity, higher = more binding, comparable within an allelic series)","12.3 upbm affinity estimate (log intensity, higher = more binding, comparable within an allelic series)","8.69 upbm affinity estimate (log intensity, higher = more binding, comparable within an allelic series)","12.2 upbm affinity estimate (log intensity, higher = more binding, comparable within an allelic series)"
ATAATTGG,"13.5 upbm affinity estimate (log intensity, higher = more binding, comparable within an allelic series)","12.6 upbm affinity estimate (log intensity, higher = more binding, comparable within an allelic series)","13.7 upbm affinity estimate (log intensity, higher = more binding, comparable within an allelic series)","13.4 upbm affinity estimate (log intensity, higher = more binding, comparable within an allelic series)","12 upbm affinity estimate (log intensity, higher = more binding, comparable within an allelic series)","8.37 upbm affinity estimate (log intensity, higher = more binding, comparable within an allelic series)","9.98 upbm affinity estimate (log intensity, higher = more binding, comparable within an allelic series)","11.7 upbm affinity estimate (log intensity, higher = more binding, comparable within an allelic series)","12.6 upbm affinity estimate (log intensity, higher = more binding, comparable within an allelic series)","11.7 upbm affinity estimate (log intensity, higher = more binding, comparable within an allelic series)","10 upbm affinity estimate (log intensity, higher = more binding, comparable within an allelic series)","12 upbm affinity estimate (log intensity, higher = more binding, comparable within an allelic series)","10.9 upbm affinity estimate (log intensity, higher = more binding, comparable within an allelic series)","12.1 upbm affinity estimate (log intensity, higher = more binding, comparable within an allelic series)","10.4 upbm affinity estimate (log intensity, higher = more binding, comparable within an allelic series)","7.6 upbm affinity estimate (log intensity, higher = more binding, comparable within an allelic series)","8.41 upbm affinity estimate (log intensity, higher = more binding, comparable within an allelic series)","12.6 upbm affinity estimate (log intensity, higher = more binding, comparable within an allelic series)","8.55 upbm affinity estimate (log intensity, higher = more binding, comparable within an allelic series)","13.1 upbm affinity estimate (log intensity, higher = more binding, comparable within an allelic series)"
